In all, about 16,000 compounds went through this assay and about 5,100 (32%) were called active. Not shown: some 25% with an inconclusive outcome. Calls come from the whole dose curve; as a rule, active = well fitted curve in the direction sought with a large enough effect; inconclusive = small, poorly fitted or top-dose-only effect, or effect the other way; inactive = no such curve, though single readings can be large or run the other way. Some of the results follow.
% is set by controls: 0 for no effect and ±100 for the full control effect.

Cytochrome P450 3A4 (Homo sapiens), sequence (P08684 whole entry, looked up): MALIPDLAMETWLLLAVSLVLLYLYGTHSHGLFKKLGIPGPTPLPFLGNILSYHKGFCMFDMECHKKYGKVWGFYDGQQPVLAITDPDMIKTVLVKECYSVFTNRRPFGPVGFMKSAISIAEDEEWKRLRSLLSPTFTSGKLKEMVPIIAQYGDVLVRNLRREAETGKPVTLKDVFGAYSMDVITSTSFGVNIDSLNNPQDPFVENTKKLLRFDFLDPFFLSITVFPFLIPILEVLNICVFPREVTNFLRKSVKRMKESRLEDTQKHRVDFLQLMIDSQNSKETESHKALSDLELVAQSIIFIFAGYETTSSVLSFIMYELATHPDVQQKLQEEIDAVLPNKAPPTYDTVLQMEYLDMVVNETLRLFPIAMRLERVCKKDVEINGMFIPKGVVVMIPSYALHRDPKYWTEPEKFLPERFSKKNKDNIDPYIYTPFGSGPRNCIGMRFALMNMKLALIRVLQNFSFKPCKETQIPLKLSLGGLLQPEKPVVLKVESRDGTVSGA

This experiment concerns the target Cytochrome P450 3A4 (Homo sapiens) (UniProt P08684). The experiment is described as follows: Cytochrome panel assay with activity outcomes. As to conditions: recombinant CYP, pro-luciferin dealkylation, luminescence, p450-cyp3a4; series mostly up to 57.1 µM; activity, negative = inhibition: at the top concentration.
Consider `CCCC(=O)Nc1cc(-c2cn3cccnc3n2)ccc1OC`, for which the “activity, negative = inhibition” value is -20% (inactive).

Take `O=S(=O)(CC(O)COc1ccccc1Cl)c1ccccc1` (stereo unspecified): the activity, negative = inhibition was -5.32% [at 11.4 µM] (inactive).

As for `COc1ccc(NC(=O)c2ccc(-c3ccc(-c4noc(C)n4)cc3C)cc2)cc1N1CCN(C)CC1`, the “activity, negative = inhibition” value was -16.4% (inactive).

Turning to `COc1ccccc1OCCCCCc1c(C)n[nH]c1C`, the “activity, negative = inhibition” value was 14.8% (inactive).

As for `Cn1cnc([N+](=O)[O-])c1Sc1nc(N)nc2c1ncn2[C@H]1C[C@H](O)[C@@H](CO)O1`, the activity, negative = inhibition was -4.33% [at 11.4 µM] (inactive).

For the molecule `COc1ccc(S(=O)(=O)N(CC(=O)N2CCCC2)Cc2ccccc2)cc1`, the AC50 is 4.47 µM (active).

With `COc1cc2nc(SCc3ccc(Cl)cc3Cl)n(Cc3cccs3)c(=N)c2cc1OC`, the AC50 was 2 µM (active).

Consider `O=C(CCN1C(=O)/C(=C/c2cccc(Br)c2)SC1=S)NNC(=O)c1cccnc1`, for which the AC50 is 3.16 µM (active).

As for `COc1ccc(NC(=O)Cn2cccc2)c(OC)c1`, the “activity, negative = inhibition” value was -28.6% (inactive).

Regarding `O=C(CSc1nc2nc(-c3cccs3)cc(C(F)(F)F)c2c(=O)[nH]1)NCc1ccco1`, the AC50 is 14.1 µM (active).

For `C/C(=N\NC(=O)CC1N=C(Cc2ccccc2)NNC1=O)c1ccc(Cl)cc1Cl` (stereo unspecified), the AC50 was 1.26 µM (active).

Regarding `CCc1ccccc1NC(=O)CSc1nc(-c2ccccc2)nn1C(=O)c1cccc([N+](=O)[O-])c1`, the activity, negative = inhibition was -8.74% [at 2.29 µM] (inactive).

Take `CN=c1nc(-c2ccccc2)n(-c2ccccc2)s1`: the AC50 was 31.6 µM (active).

Regarding `COc1ccc(NC(=O)N2CCCC3(CCN(C(=O)c4ccc(OC)cc4)CC3)C2)cc1`, the AC50 is 12.6 µM (active).

As to `COc1cccc(-c2cc(C(F)(F)F)nc(N3CCN(c4ccccc4)CC3)n2)c1`, the “activity, negative = inhibition” value is 9.75% (inactive).

In the case of `CC(=O)Nc1cccc(C(=O)OC(C(=O)c2ccc(C)c(C)c2)c2ccccc2)c1` (stereo unspecified), the activity, negative = inhibition was 8% [at 2.29 µM] (inactive).

In the case of `Nc1nc2c(ncn2[C@@H]2C=C[C@@H](CO)C2)c(=O)[nH]1`, the activity, negative = inhibition was -2.95% [at 11.4 µM] (inactive).

On to `O=C(Nc1cc2ccccc2oc1=O)C1CCCCC1`, for which the activity, negative = inhibition is 10.7% [at 2.29 µM] (inactive).

As to `CCOC(=O)C1(S(=O)(=O)c2ccc(Cl)cc2)CCN(Cc2ccc(Cl)cc2)CC1`, the AC50 is 7.08 µM (active).

Take `O=C(NC(N1CCCC1)C(Cl)(Cl)Cl)c1ccccc1` (stereo unspecified): the “activity, negative = inhibition” value was -21.3% (inactive).

With `Cc1noc(C)c1-c1nccc(-n2ccnc2)n1`, the AC50 was 1.26 µM (active).

Consider `CC(=O)Nc1ccnc(-c2cccnc2)n1`, for which the “activity, negative = inhibition” value was 5.09% (inactive).

Consider `O=C1C2CCCN2c2ccc(S(=O)(=O)N3CCOCC3)cc2N1Cc1cccc(C(F)(F)F)c1` (stereo unspecified), for which the AC50 is 15.8 µM (active).

Take `COc1ccccc1CNC(=O)CSc1nc2nc(C)cc(C)n2n1`: the AC50 is 14.1 µM (active).

As for `O=C(Nc1ccccc1)N1CC2(CCN(C(=O)c3cc(C(F)(F)F)cc(C(F)(F)F)c3)CC2)C1`, the “activity, negative = inhibition” value was -17.6% (inactive).

As to `COc1ccc(CN2CCN(C(=O)CC(C)C)CC2)c(OC)c1OC`, the “activity, negative = inhibition” value is -28.6% (inactive).

In the case of `O=C(O)c1ccccc1-c1ccccc1C(=O)Nc1ccc2c(c1)Cc1cc(F)ccc1-2`, the activity, negative = inhibition was -16.4% [at 11.4 µM] (inactive).

In the case of `CSc1nc(C)c(CCOC(=O)c2ccccc2)c(=O)[nH]1`, the “activity, negative = inhibition” value is -7.57% (inactive).

Consider `O=C(C(Cc1ccccc1)N1C(=O)C2C3CCC(C3)C2C1=O)N1CCCCC1` (stereo unspecified), for which the AC50 was 12.6 µM (active).

On to `CN(/C=C/C(=O)C(F)(F)F)Cc1ccccc1`, for which the “activity, negative = inhibition” value is 7.08% (inactive).

For `Cc1ccc(-n2ncc3c2ncn2nc(-c4ccco4)nc32)c(C)c1`, the “activity, negative = inhibition” value is 2.26% (inactive).

For `COCC(=O)N1CCC2(CCN(Cc3ccccc3OC)CC2)CC1`, the “activity, negative = inhibition” value is -3.57% (inactive).

Regarding `CCCCNC(=O)C1C2C=CC3(CN(Cc4ccccc4Cl)C(=O)C13)O2` (stereo unspecified), the AC50 was 3.98 µM (active).

Regarding `COc1ccc(C(C(=O)Nc2ccc(F)cc2)N(C(=O)Cn2nnc3ccccc32)C2CC2)cc1` (stereo unspecified), the AC50 was 3.55 µM (active).

For the molecule `N#CC1(Nc2ccc(-c3ccc(NC4(C#N)CCCC4)cc3)cc2)CCCC1`, the “activity, negative = inhibition” value is -20.9% [at 11.4 µM] (inactive).

With `Cc1cc(C(C)(C)CC(C)(C)C)ccc1OCCOCC[N+](C)(C)Cc1ccccc1`, the activity, negative = inhibition is -26% [at 25.6 µM] (inactive).

On to `CC(C)C(=O)Nc1ccc(NC(=O)c2cccnc2)cn1`, for which the “activity, negative = inhibition” value is -22.6% (inactive).

Regarding `CC(c1ccc(Cl)cc1)n1c(-c2ccc3ccccc3n2)n[nH]c1=S` (stereo unspecified), the half-maximal activity concentration (AC50) is 7.94 µM (active).

In the case of `c1ccc(CNc2ccnc(-c3ccoc3)n2)cc1`, the AC50 was 10 µM (active).

`CN(C)c1ccc(-c2nc(Nc3ccncc3)c3ccccc3n2)cc1`: the AC50 was 7.94 µM (active).

Turning to `Cc1nc(-c2cccnc2)sc1C(=O)Nc1ccc(F)cc1F`, the concentration at half-maximal activity (AC50) is 15.8 µM (active).

On to `CN(C)c1ncc2nc(CCc3ccccc3)c(=O)n(CCc3ccccc3)c2n1`, for which the AC50 was 6.31 µM (active).

On to `C=CCN=C1CC(C)(C)CC(=O)/C1=C(/O)CCC(=O)OC`, for which the “activity, negative = inhibition” value was -3.27% (inactive).

Regarding `CC1CC(=O)c2cnc(N)nc2C1` (stereo unspecified), the “activity, negative = inhibition” value was 6.35% (inactive).

Regarding `Cc1ccc(C(C(=O)NCc2ccco2)N(C(=O)CNC(=O)c2cccs2)c2ccc(C)cc2C)cc1` (stereo unspecified), the AC50 is 1 µM (active).

`CCCC(=O)Nc1ccc(C(=O)NNC(=S)NC(=O)c2cccs2)cc1`: the “activity, negative = inhibition” value was -27.7% (inactive).

Regarding `CC[N+](C)(CC)CCN1C(=O)c2ccccc2S1(=O)=O`, the activity, negative = inhibition is 6.19% [at 11.4 µM] (inactive).

Turning to `Cn1cccc1C(=O)N1CCC2(CC1)CN(Cc1ccc(C#N)cc1)C2`, the “activity, negative = inhibition” value was 16.5% (inactive).

Turning to `CCOc1nc(N=C(N)N)nc2c(C)cccc12`, the “activity, negative = inhibition” value is -12.8% (inactive).

For `O=C(c1ccccc1)c1ccc(OCCn2cnc3ccccc3c2=O)cc1`, the activity, negative = inhibition is 26.6% [at 2.29 µM] (inactive).

On to `C/C(=N\N=C(c1ccccc1)c1ccccc1)c1cccs1`, for which the AC50 was 14.1 µM (active).

For orientation: AC50 means the concentration giving half of the maximal activity seen.

Source of the values: PubChem BioAssay AID1851 (National Center for Advancing Translational Sciences (NCATS), 2009).
